Compound activity from PubChem BioAssay.
An excerpt weighted towards active compounds, which were near 9.2% of everything screened.
USP8 block – inhibitors of human USP8 deubiquitinase | purified USP8, Ub-rhodamine cleavage fluorescence, 30 min | inhibition, % at 20 µM | hit rate 4.2% among 47,000 | AID 1645853
USP17 inh – blocks human USP17 ubiquitin-rhodamine cleavage | AID 1645855 | purified USP17, Ub-rhodamine cleavage fluorescence, 3 h | hit rate 6.5% among 47,000 | A8MUK1 | inhibition, % at 50 µM
USP7 inh – human USP7 deubiquitinase inhibition; purified USP7, Ub-rhodamine cleavage fluorescence; inhibition, % at 20 µM; hit rate 0.3% among 47,000; Q93009
OTUD3 block – human OTUD3 deubiquitinase inhibition. purified OTUD3, Ub-rhodamine fluorescence, 2 h. inhibition, % at 25 µM. hit rate 0.7% among 47,000. AID 1645858
USP10 inh – blocks human USP10 ubiquitin-rhodamine cleavage. purified USP10, Ub-rhodamine fluorescence, 60 min. inhibition, % at 20 µM. hit rate 1.1% among 47,000
Target sequence (Q14694 whole entry, looked up): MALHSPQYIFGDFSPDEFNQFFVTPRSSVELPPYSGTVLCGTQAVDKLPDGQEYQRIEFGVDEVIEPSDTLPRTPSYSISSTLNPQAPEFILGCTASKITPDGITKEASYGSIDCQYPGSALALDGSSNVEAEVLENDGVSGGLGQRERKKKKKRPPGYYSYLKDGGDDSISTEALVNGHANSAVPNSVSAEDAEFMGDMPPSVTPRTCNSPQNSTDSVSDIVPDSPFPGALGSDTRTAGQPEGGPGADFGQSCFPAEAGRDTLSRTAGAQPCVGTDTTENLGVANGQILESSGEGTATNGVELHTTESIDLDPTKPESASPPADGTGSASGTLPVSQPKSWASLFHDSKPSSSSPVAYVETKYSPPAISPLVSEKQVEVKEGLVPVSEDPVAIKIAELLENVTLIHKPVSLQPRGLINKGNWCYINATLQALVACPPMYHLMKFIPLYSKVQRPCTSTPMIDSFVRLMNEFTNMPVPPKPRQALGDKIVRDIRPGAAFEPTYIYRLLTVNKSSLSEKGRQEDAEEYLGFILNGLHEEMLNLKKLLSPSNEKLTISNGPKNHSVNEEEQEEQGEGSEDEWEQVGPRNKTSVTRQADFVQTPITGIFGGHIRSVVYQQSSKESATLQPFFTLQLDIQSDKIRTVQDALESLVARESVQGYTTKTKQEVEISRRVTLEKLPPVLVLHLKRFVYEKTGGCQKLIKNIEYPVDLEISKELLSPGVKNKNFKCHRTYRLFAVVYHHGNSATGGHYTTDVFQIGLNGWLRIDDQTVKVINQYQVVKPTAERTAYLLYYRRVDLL
UCHL1 block – inhibitors of human UCHL1 deubiquitinase | inhibition, % at 20 µM | P09936 | hit rate 0.2% among 47,000 | purified UCHL1, Ub-rhodamine cleavage fluorescence
Each line names hits and unclear results; the compound was inactive in the other large screens. Cut-off read from the data, not from the text of the source: active = inhibition above about 30%; inactive = the rest.

Fc1ccc(CN2CCCC(c3[nH]nc4nccnc34)C2)cc1 (configuration not stated)	none
COc1ccc(OCC(=O)N2CCc3cc(-c4noc(C)n4)ccc32)cc1	USP17 inh 35
Nc1c(-c2ccc(Cl)cc2)cnc2nc(Sc3ncc(C(F)(F)F)cc3Cl)nn12	USP8 block 35, OTUD3 block 30
COCCc1ccc(Oc2nc(-c3cccnc3)nc3ccccc23)cc1	none
O=C(CN1C(=O)C2CCCC2=Nc2ccccc21)Nc1cc(F)ccc1F (configuration not stated)	USP17 inh 60
Cc1cc(NC(=O)[C@@H]2CCCN2S(=O)(=O)c2ccc3c(c2)CC(=O)N3C)no1	none
CCC(C(=O)C(C)C(O)C(C)CCc1ccc(C)c(O)c1C(=O)O)C1OC(CC)(C2CCC(O)(CC)C(C)O2)CC1C (configuration not stated)	USP17 inh 63, OTUD3 block 32, USP10 inh 61
O=C(c1cccnc1)N1CCCC(Cc2cc(-c3ncc[nH]3)ncn2)C1 (configuration not stated)	none
Cc1ccc(N2CCCn3c2nc2c3c(=O)n(Cc3cccc4ccccc34)c(=O)n2C)cc1	none (no result: USP17 inh)
COc1ccc(C2NC(=O)NC(C)=C2C(=O)OC2CCCC2)cc1OC (configuration not stated)	USP8 block 35
Cc1ccc(C(=O)C2CC(=O)Nc3c2c(C)nn3-c2ccc(C)c(C)c2)s1 (configuration not stated)	USP17 inh 70
CC(OC(=O)c1ccc2ncsc2c1)C(=O)Nc1ccc2c(c1)OCO2 (configuration not stated)	none
Cc1ccc(C)c(NC2c3ncccc3C(=O)N2Cc2ccco2)c1 (configuration not stated)	none
Fc1ccc(Nc2nc(CN3CCOCC3)nc3sc4c(c23)CCC4)cc1Cl	none
CN1CCN(c2ccc(CNC(=O)c3cccc4c3CCN4C(=O)C3CC3)cc2)CC1	none
CC(OC(=O)c1ccc(N2CCCC2=O)cc1)C(=O)Nc1ccc2c(c1)OCCO2 (configuration not stated)	USP17 inh 43
O=c1oc(-c2ccc(F)c(Cl)c2)nc2cccc(F)c12	none
Cc1ccc(CNC(=O)CCc2c(C)nc3c(c(C)nn3-c3ccc(C)cc3)c2C)cc1	USP8 block 34
Cc1ccc(S(=O)(=O)N2CCC(C(=O)Nc3nnc(C)o3)CC2)cc1	none
COc1ccc(N2CCN(C(=O)c3csc4c3CCC(C(C)(C)C)C4)CC2)cc1 (configuration not stated)	USP8 block 70
Cc1noc(C)c1CN1CCC2(CCN(C(=O)c3cccnc3)CC2)C1	none
CC(=O)N(O)CCC[C@@H]1NC(=O)[C@H](CCCN(O)C(C)=O)NC1=O	USP17 inh 36.4
Cc1ccc(-n2c(N)c(C(=O)NCCc3ccccc3F)c3nc4ccccc4nc32)cc1	USP8 block 33.5
O=C(NCc1ccc(N2CCOCC2)nc1)c1cc(F)cc(F)c1	none (no result: USP17 inh)
COCCCNC(=O)c1ccc(Cn2c(=O)c3ccccc3n(CC(=O)c3ccccc3)c2=O)cc1	none
Cc1cccc(O)c1C(=O)OC(C)c1cccc2nc3c(C(=O)O)cc4c(c3nc12)C(C)c1cccc2c1N4c1cccc(C(=O)O)c1N2 (configuration not stated)	USP8 block 95, USP17 inh 100, USP7 inh 100, OTUD3 block 101, USP10 inh 99, UCHL1 block 95
Cc1ccccc1NC(=O)Cn1cc(-c2noc(-c3ccccc3)n2)nc1C	none
CCc1cc(C2CCCN2C(=O)c2cc(-c3ccc(OC)c(OC)c3)on2)on1 (configuration not stated)	none (no result: USP17 inh)
Oc1cccc2c(-c3ccc(O)c4c(O)cccc34)ccc(O)c12	USP8 block 97.6, USP17 inh 98.1, OTUD3 block 76.4, USP10 inh 70.5, UCHL1 block 77.8
Cc1cc(NC(=O)CN2CCCN(S(=O)(=O)c3ccc(F)cc3)CC2)ccc1Br	USP17 inh 35
Cc1nc(C)n(CC2CCCCN2Cc2ccc(F)cc2C#N)n1 (configuration not stated)	none
Cc1ccc(C(CC(=O)Nc2cccc(C)n2)N2Cc3ccccc3C2=O)cc1 (configuration not stated)	USP17 inh 41.4
CC1CC(=O)Nc2cc(S(=O)(=O)Nc3cc(F)ccc3F)ccc2S1 (configuration not stated)	none
Cc1cccc(OCC(=O)Nc2ccc3c(c2)NC(=O)C(C)O3)c1 (configuration not stated)	USP8 block 35.2
O=C(/C=C1\NCCc2cc3c(cc21)OCCCO3)c1ccc(OC(F)(F)F)cc1	USP8 block 52.6
Cc1ccccc1NC(=O)Nc1ccccc1OCc1cc(=O)n2cccc(C)c2n1	USP8 block 46.2, USP17 inh 46.7, OTUD3 block 39.6, USP10 inh 40.2
COc1cc(/C=C2\Oc3cc(OCC=C(C)C)ccc3C2=O)cc(OC)c1OC	none
